# Inconclusive results are not listed. The source made the active and inactive calls. How the source made its calls: active means hit-call score of the fitted dose curve at least 0.9, where 1 is the maximum; inconclusive means response in the unintended direction; inactive means score below 0.9. Peptide text beside a SMILES is read from it.
# What was measured:
# [1] = ACEA_AR_agonist_AUC_viability: ACEA Biosciences xCELLigence Real-Time Cell Analysis on Androgen Receptor Agonism for Viability (AID 2283775);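 on AC50: viability read 80 hours after compound addition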
# Method in brief: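 Real-time impedance tracking of 22Rv1 growth, readings every 5 min for 5 h then hourly; area-under-curve viability endpoint at 80 hours, relative to DMSO. Compounds at eight concentrations, 1:4 steps, top 100 uM, n = 2.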
# [2] = ACEA_AR_antagonist_AUC_viability: ACEA Biosciences xCELLigence Real-Time Cell Analysis on Androgen Receptor Antagonism for Viability (AID 2283776);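 further: 22Rv1 human prostate cancer cells growing on impedance electrode plates; hits lower the growth signal relative to DMSO meaning cytotoxicity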
# Method in brief: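 Impedance read-out (RT-CES): area under growth curve at 80 h post-dose, loss of signal scored vs DMSO baseline. 22Rv1 cells; 8-pt 1:4 series, top 100 uM final, ≤0.5% DMSO; biological duplicate.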
# [3] = ACEA_ER_AUC_viability: ACEA Biosciences xCELLigence Real-Time Cell Analysis on Estrogen Receptor Agonism for Viability (AID 2283782);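 further: continuous compound exposure with impedance area under curve over 80 h; hit means loss of impedance signal meaning reduced cell growth or viability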
# Method in brief: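 T47D cells preconditioned in phenol red-free RPMI with charcoal-stripped FBS, then dosed with 8-point 1:4 series from 100 uM (up to 0.5% DMSO). Impedance monitored up to ~80 h; area-under-curve loss versus DMSO taken as viability.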
compound,measurement,setting,value
CCCC(CC)c1ccccc1 (stereo not given),outcome,[1],inactive
same,outcome,[2],inactive
same,outcome,[3],inactive
CCN1CN(CC)CN(CC)C1,outcome,[1],inactive
same,outcome,[2],inactive
same,AC50,[3],66.4 µM (active)
O=C(OCCc1ccccc1)c1ccccc1,outcome,[1],inactive
same,outcome,[2],inactive
same,AC50,[3],85.9 µM (active)
CCCCNS(=O)(=O)c1ccc(C)cc1,outcome,[1],inactive
CC12CCC(CC1)C(C)(C)O2,outcome,[1],inactive
O=C(O)CC(C(=O)O)S(=O)(=O)O (stereo not given),outcome,[1],inactive
same,outcome,[2],inactive
O=S(=O)(O)c1ccc(N=Nc2c(O)ccc3ccccc23)cc1,outcome,[1],inactive
same,outcome,[2],inactive
CCCCC(=O)O,outcome,[1],inactive
same,outcome,[2],inactive
NC(=O)Nc1ccccc1,outcome,[1],inactive
same,outcome,[2],inactive
CC1=NN(c2ccc(S(=O)(=O)O)cc2)C(=O)C1N=Nc1ccccc1 (stereo not given),outcome,[1],inactive
same,outcome,[2],inactive
same,outcome,[3],inactive
CCCCCCC=O,outcome,[1],inactive
same,outcome,[2],inactive
O=C(Nc1ccccc1)c1cc(Cl)ccc1O,AC50,[1],14.3 µM (active)
same,AC50,[2],16.6 µM (active)
same,AC50,[3],82.1 µM (active)
CCOC(=O)c1ccccc1C,outcome,[1],inactive
same,outcome,[2],inactive
CC(C)(C)N,outcome,[1],inactive
same,outcome,[2],inactive
same,outcome,[3],inactive
CCCCNC(=S)NCCCC,outcome,[1],inactive
CC1=CCC2CC1C2(C)C (stereo not given),outcome,[1],inactive
C[Si](C)(C)N[Si](C)(C)C,outcome,[1],inactive
same,outcome,[2],inactive
same,outcome,[3],inactive
CO[Si](C)(C)OC,outcome,[1],inactive
same,outcome,[2],inactive
same,outcome,[3],inactive
C1CNCCN1,outcome,[1],inactive
same,outcome,[2],inactive
same,outcome,[3],inactive
CCCCCCCCCCCC(=O)N(C)CC(=O)O,outcome,[1],inactive
same,outcome,[2],inactive
same,outcome,[3],inactive
CCCCC(CC)COS(=O)(=O)O (stereo not given),outcome,[1],inactive
same,outcome,[2],inactive
COC(=O)[C@H](Cc1ccccc1)NC(=O)[C@@H](N)CC(=O)O (H-Asp-Phe-OMe),outcome,[1],inactive
same,outcome,[2],inactive
